Measured values as given in paper PMC7862700, “An all-to-all approach to the identification of sequence-specific readers for epigenetic DNA modifications on cytosine”.

How the values were obtained:
Test in all cases: DAPPL (digital affinity profiling via proximity ligation, sequencing); 10 mM Tris-HCl pH 7.5, 50 mM NaCl, 1 mM DTT, 4% glycerol, room temperature, 30 min; GST-TFs on glutathione beads, 16-mer random dsDNA library, 0.1% formaldehyde crosslink after washing; high values mean tight binding
FEV = molecular target: T1, FEV (Homo sapiens, UniProt Q99581 1-238); settings: protein: recombinant; tags: N-terminal GST; dsDNA, one strand shown
T1 sequence: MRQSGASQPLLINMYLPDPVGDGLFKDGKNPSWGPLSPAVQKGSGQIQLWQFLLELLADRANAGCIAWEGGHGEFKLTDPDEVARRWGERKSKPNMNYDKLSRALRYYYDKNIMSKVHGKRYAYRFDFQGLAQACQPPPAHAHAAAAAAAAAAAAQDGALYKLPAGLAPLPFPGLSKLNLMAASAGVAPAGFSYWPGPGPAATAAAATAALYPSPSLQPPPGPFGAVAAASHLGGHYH
Method in brief: (§1)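 In yeast, human transcription factors were expressed with a GST fusion, then pulled down on glutathione beads and given DNA barcodes. Pooled with a tag-only sample, they were exposed to 200 nmole of a 16-mer random double-stranded DNA library (Tris/NaCl/DTT/glycerol buffer, room temperature, 30 min), washed, crosslinked with 0.1% formaldehyde, proximity-ligated using BsaI/T4 ligase for 1 h at 37 °C, PCR-amplified and read on an Illumina NextSeq500. Each hexamer's frequency of reads for a factor, divided by the matching frequency for the tag-only sample, gives the binding signal.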

ETV5 = ETV5 (Homo sapiens, UniProt P41161 1-510); settings: protein: recombinant; tags: N-terminal GST; dsDNA, one strand shown
Method in brief: as §1

HSF1 = HSF1 (Homo sapiens, UniProt Q00613 1-529); settings: protein: recombinant; tags: N-terminal GST; chain copies: 3; dsDNA, one strand shown
Method in brief: as §1

SPIC = molecular target: T2, SPIC (Homo sapiens, UniProt Q8N5J4 1-248); settings: protein: recombinant; tags: N-terminal GST; dsDNA, one strand shown
T2 sequence: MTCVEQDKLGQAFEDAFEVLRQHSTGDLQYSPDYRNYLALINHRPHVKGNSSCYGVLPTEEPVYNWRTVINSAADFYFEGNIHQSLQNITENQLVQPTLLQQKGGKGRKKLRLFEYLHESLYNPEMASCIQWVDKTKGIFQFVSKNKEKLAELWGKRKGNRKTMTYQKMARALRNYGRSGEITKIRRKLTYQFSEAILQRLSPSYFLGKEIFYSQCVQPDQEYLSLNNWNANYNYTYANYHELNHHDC
Method in brief: as §1

ELF4 = ELF4 (Homo sapiens, UniProt Q99607 1-663); settings: protein: recombinant; tags: N-terminal GST; dsDNA, one strand shown
Method in brief: as §1

ELK4 = molecular target: T3, ELK4 (Homo sapiens, UniProt P28324-2 1-405); settings: protein: recombinant; tags: N-terminal GST; dsDNA, one strand shown
T3 sequence: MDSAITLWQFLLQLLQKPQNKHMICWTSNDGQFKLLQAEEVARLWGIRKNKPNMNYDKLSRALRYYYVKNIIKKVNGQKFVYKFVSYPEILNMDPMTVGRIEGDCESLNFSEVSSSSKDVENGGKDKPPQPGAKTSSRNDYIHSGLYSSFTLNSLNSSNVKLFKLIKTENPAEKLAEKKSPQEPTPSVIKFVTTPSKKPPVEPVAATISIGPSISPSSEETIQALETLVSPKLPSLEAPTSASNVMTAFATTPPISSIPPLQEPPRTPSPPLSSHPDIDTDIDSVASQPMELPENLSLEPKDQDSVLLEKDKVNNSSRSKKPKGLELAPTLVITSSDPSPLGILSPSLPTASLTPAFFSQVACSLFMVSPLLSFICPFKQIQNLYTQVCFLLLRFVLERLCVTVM
Method in brief: as §1

ETV2 = molecular target: T4, ETV2 (Homo sapiens, UniProt O00321 1-342); settings: protein: recombinant; tags: N-terminal GST; dsDNA, one strand shown
T4 sequence: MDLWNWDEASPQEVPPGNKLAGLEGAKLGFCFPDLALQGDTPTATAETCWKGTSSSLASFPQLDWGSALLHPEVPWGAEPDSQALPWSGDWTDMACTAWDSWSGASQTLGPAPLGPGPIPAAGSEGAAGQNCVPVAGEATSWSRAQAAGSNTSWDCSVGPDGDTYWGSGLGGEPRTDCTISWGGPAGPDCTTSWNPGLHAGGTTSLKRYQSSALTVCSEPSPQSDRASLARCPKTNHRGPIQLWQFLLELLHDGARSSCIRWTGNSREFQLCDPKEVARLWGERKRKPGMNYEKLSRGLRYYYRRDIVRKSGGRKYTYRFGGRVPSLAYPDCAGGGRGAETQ
Method in brief: as §1

ELF3 = molecular target: T5, ELF3 (Homo sapiens, UniProt P78545 1-371); settings: protein: recombinant; tags: N-terminal GST; dsDNA, one strand shown
T5 sequence: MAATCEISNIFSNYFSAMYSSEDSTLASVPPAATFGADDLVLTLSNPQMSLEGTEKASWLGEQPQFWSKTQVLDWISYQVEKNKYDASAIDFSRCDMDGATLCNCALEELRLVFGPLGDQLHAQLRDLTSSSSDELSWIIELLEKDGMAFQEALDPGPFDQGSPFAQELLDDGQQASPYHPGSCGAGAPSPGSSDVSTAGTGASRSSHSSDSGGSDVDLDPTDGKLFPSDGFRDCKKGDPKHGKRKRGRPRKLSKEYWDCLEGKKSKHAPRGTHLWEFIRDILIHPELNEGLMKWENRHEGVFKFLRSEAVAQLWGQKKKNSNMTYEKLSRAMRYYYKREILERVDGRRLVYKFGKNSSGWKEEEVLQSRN
Method in brief: as §1

CRX = CRX (Homo sapiens, UniProt O43186 1-299); settings: protein: recombinant; tags: N-terminal GST; dsDNA, one strand shown
Method in brief: as §1

Chain of HSF1 (Q00613 whole entry): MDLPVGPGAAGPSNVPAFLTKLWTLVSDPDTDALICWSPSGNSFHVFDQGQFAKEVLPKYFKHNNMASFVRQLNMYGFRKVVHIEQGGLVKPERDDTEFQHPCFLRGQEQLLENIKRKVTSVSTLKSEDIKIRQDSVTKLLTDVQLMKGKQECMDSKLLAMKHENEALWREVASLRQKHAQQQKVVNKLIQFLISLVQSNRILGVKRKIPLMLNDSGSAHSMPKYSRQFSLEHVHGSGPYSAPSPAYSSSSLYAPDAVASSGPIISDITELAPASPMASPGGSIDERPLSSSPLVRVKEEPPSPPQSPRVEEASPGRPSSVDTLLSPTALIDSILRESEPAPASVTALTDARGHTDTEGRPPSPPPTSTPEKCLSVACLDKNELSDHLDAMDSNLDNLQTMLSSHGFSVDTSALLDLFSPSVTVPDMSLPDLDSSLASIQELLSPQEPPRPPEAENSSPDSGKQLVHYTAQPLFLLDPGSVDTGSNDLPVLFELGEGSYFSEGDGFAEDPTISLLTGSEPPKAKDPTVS
Chain of ELF4 (Q99607 whole entry): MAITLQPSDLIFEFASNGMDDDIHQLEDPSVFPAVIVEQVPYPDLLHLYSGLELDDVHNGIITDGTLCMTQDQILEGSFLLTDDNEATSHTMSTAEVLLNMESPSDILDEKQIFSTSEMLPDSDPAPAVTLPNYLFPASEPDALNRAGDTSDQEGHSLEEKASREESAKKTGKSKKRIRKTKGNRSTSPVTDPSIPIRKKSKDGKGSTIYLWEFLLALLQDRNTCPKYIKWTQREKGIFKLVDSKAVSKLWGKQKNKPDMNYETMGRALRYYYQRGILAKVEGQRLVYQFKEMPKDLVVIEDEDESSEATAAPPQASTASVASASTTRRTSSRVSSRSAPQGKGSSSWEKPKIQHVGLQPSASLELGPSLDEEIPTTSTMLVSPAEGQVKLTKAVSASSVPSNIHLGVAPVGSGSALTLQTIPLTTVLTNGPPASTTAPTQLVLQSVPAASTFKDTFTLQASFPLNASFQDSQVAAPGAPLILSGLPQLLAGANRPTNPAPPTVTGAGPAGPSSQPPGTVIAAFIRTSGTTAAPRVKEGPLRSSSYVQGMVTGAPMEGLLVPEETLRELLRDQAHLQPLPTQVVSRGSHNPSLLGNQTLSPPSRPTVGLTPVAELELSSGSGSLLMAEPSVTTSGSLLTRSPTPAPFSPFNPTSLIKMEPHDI
Chain of ETV5 (P41161 whole entry): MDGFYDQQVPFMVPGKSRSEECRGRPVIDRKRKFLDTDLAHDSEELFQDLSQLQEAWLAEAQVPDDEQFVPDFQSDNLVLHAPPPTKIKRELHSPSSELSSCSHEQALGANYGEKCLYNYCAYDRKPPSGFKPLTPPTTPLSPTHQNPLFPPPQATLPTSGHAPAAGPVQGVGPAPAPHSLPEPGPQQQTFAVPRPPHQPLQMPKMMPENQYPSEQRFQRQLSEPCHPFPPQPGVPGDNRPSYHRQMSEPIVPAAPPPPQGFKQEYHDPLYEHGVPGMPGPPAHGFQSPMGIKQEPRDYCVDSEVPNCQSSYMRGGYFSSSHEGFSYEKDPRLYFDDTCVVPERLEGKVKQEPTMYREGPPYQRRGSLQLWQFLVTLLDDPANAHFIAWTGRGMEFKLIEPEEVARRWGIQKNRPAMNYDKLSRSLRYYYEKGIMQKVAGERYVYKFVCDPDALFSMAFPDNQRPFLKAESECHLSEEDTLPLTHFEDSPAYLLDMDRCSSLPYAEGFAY
Chain of CRX (O43186 whole entry): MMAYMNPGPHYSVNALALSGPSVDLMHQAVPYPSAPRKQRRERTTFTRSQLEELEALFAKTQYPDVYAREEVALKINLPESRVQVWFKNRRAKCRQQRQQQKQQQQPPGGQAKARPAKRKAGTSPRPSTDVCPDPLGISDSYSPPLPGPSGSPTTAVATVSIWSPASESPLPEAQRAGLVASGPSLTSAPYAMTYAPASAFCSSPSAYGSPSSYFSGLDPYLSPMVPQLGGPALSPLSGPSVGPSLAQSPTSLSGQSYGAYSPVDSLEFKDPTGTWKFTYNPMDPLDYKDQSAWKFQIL

CCCCCA
binding signal (FEV): 1.21 fold enrichment (6-mer frequency, TF over GST control) | binding signal (ETV5): 1.19 fold enrichment (6-mer frequency, TF over GST control) | binding signal (HSF1): 1.06 fold enrichment (6-mer frequency, TF over GST control) | binding signal (SPIC): 1.16 fold enrichment (6-mer frequency, TF over GST control) | binding signal (ELF4): 1.2 fold enrichment (6-mer frequency, TF over GST control) | binding signal (ELK4): 1.19 fold enrichment (6-mer frequency, TF over GST control) | binding signal (ETV2): 1.4 fold enrichment (6-mer frequency, TF over GST control) | binding signal (ELF3): 1.3 fold enrichment (6-mer frequency, TF over GST control) | binding signal (CRX): 1.02 fold enrichment (6-mer frequency, TF over GST control)
